Experimental findings from PubChem BioAssay are described below.

The nature of test [1]: binders of probe aFSTL3 on microarray, primary screen, stem cell growth factor project, biochemical, small-molecule microarray, fluorescence 635/667 (AID 1064).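 Note: measures binding of the biotinylated anti-FSTL3 antibody to printed compounds.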 The following applies: higher = more signal.
Test [2] is described as follows: binders from COS7 lysate, DM2A8 probe, primary screen, torsin A project, cell lysate, small-molecule microarray, fluorescence 635/667 (AID 1065). The following applies: higher = more signal, COS7 lysate expressing mutant human TOR1A.
The nature of test [3]: binders of probe aFGF2 on microarray, primary screen, stem cell growth factor project, biochemical, small-molecule microarray, fluorescence 635/667 (AID 1067).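 Note: measures binding of biotinylated aFGF2 protein to printed compounds on slides; z-score merges feature fluorescence and signal-to-noise across triplicate slides.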 The conditions noted are these: higher = more signal.
A short description of test [4]: binders of probe aFGF10 on microarray, primary screen, stem cell growth factor project, biochemical, small-molecule microarray, fluorescence 635/667 (AID 1071).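 Note: score merges 667 nm spot intensity and signal to noise from triplicate slides.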 The following applies: higher = more signal.
Test [5] has as its target Neurogenic locus notch homolog protein 2 (Homo sapiens) (UniProt Q04721). Kind of test: Notch2 binders on small-molecule microarrays, primary screen, biochemical, small-molecule microarray, 635 nm fluorescence, stem cell growth factors (AID 1073). The conditions noted are these: Notch2 binding, higher = more signal.
Test [6] deals with Pro-neuregulin-1, membrane-bound isoform (Homo sapiens) (UniProt Q02297). Kind of test: NRG1 binders on small-molecule microarrays, primary screen, psychiatric disease protein project, biochemical, small-molecule microarray, fluorescence 635/667 (AID 1075).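 Note: score combines 667 nm spot fluorescence with signal to noise.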 The following applies: NRG1 binding, 635 nm fluorescence, higher = more signal.
Test [7] concerns Neuregulin-1 EGF-like domain. Put plainly: binders of neuregulin-1 EGF-like domain, primary screen, biochemical, small-molecule microarray, 635 nm fluorescence (AID 1081).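 Note: binding of the protein to compounds printed on small-molecule microarray slides.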 The conditions noted are these: small-molecule microarray binding, higher = more signal.
Test [8] is described as follows: FRG1 promoter luciferase signal modulators, primary screen, FRG1 inhibition for FSHD, cell-based, C2C12 myotubes, firefly/Renilla luciferase, luminescence (AID 1084). The following applies: higher = more signal, called active from +8 up or from −8 down.
Test [9] in a line: binders of probe aFST on microarray, primary screen, stem cell growth factor project, biochemical, small-molecule microarray, fluorescence 635/667 (AID 1086).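 Note: score merges 667 nm fluorescence with signal-to-noise of each printed compound spot.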 The conditions noted are these: higher = more signal.
The nature of test [10]: binders of probe aHhip on microarray, primary screen, stem cell growth factor project, biochemical, small-molecule microarray, fluorescence 635/667 (AID 1087).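 Note: score merges spot fluorescence at 667nm with spot signal to noise ratio.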 The conditions noted are these: higher = more signal.
Test [11] relates to PRMT1 (protein arginine N-methyltransferase 1). Put plainly: PRMT1 binders on small-molecule microarrays, primary screen, biochemical, small-molecule microarray, 635 nm fluorescence (AID 1088).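 Note: binding of Prmt1 protein to compounds spotted on small-molecule microarray slides.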 The conditions noted are these: small-molecule microarray binding, higher = more signal.
A short description of test [12]: yeast growth modulation, basal conditions, primary screen, YJM789 clinical isolate, OD600, 24 h (AID 1089).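 Note: growth of clinical yeast isolate S. cerevisiae YJM 789 seeded 1000 cells per well; test concentration not given here.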 The conditions noted are these: S. cerevisiae YJM789 growth, higher = more signal, called active from +8 up or from −8 down.
Test [13] in a line: fission yeast growth modulation, primary screen, strain 972, OD600, 24 h, no modulator (AID 1090).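 Note: basal condition with compound alone and no growth modifier present; test concentration not given here.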 The following applies: S. pombe 972 growth, higher = more signal, called active from +8 up or from −8 down.
Test [14] is described as follows: S. cerevisiae growth modulation with rapamycin, primary screen, strain BY4716, OD600, 96 h (AID 1091). Note: test concentration not given here. The following applies: higher = more signal, called active from +8 up or from −8 down.
In test [15] the target is Torsin-1A-interacting protein 2 (Homo sapiens) (UniProt Q8NFQ8). Put plainly: LULL1 binders on small-molecule microarray, primary screen, cell lysate, human LULL1 lysate, 635/667 nm fluorescence (AID 1092).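 Note: score merges per-feature 667 nm fluorescence with signal-to-noise.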 The conditions noted are these: hLULL1 lysate binding, 635 nm fluorescence, higher = more signal.
A short description of test [16]: E. coli growth modulation, two-sided OD650, primary screen, E. coli filamentation project, strain DRC41, 24 h (AID 1093).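 Note: MC1000 strain lacking acrAB efflux and sulA so SOS filamentation is blocked; test concentration not given here.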 The following applies: OD650, 24 h, higher = more signal, called active from +8 up or from −8 down.
Test [17] can be described thus: small-molecule microarray binders of probe aLefty2, primary screen, biochemical, biotinylated probe, 635/667 nm fluorescence (AID 1094).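 Note: score merges spot fluorescence near 667 nm with spot signal-to-noise ratio.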 The conditions noted are these: higher = more signal.
The subject of test [18] is Noggin (protein binding on small-molecule microarray). Put plainly: Noggin binders on small-molecule microarray, primary screen, biochemical, 635/667 nm fluorescence (AID 1095).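 Note: score merges 667 nm feature fluorescence with signal to noise over triplicate slides.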 The following applies: 635 nm fluorescence, higher = more signal.
The target of test [19] is Neurogenic locus notch homolog protein 3 (Homo sapiens) (UniProt Q9UM47). Put plainly: NOTCH3 binders on small-molecule microarray, primary screen, biochemical, 635/667 nm fluorescence (AID 1096). The following applies: NOTCH3 binding, 635 nm fluorescence, higher = more signal.
Test [20] can be described thus: small-molecule microarray binders of probe aEGFR, primary screen, biochemical, biotinylated probe, 635/667 nm fluorescence (AID 1097).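 Note: probe is a biotinylated anti-EGFR antibody binding compounds printed on slides; score combines fluorescence near 667 nm and signal to noise of each spot.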 The conditions noted are these: higher = more signal.

Active and inactive are the calls of the source.

Torsin-1A-interacting protein 2 (Homo sapiens), sequence (Q8NFQ8 whole entry, looked up): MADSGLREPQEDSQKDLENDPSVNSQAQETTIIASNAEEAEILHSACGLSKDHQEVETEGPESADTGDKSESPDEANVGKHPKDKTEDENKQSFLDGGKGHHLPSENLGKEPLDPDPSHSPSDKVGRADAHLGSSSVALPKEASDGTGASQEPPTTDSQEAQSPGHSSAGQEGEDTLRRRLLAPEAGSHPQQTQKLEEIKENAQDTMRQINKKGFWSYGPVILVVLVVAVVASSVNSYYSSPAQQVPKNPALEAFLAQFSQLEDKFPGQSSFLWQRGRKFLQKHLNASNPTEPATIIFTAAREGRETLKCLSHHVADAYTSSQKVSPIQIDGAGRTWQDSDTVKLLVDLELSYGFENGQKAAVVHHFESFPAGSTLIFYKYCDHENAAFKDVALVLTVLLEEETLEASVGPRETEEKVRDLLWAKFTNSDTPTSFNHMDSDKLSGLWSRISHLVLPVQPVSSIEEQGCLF
Pro-neuregulin-1, membrane-bound isoform (Homo sapiens), sequence (Q02297 whole entry, looked up, the tested form may be a part, canonical isoform): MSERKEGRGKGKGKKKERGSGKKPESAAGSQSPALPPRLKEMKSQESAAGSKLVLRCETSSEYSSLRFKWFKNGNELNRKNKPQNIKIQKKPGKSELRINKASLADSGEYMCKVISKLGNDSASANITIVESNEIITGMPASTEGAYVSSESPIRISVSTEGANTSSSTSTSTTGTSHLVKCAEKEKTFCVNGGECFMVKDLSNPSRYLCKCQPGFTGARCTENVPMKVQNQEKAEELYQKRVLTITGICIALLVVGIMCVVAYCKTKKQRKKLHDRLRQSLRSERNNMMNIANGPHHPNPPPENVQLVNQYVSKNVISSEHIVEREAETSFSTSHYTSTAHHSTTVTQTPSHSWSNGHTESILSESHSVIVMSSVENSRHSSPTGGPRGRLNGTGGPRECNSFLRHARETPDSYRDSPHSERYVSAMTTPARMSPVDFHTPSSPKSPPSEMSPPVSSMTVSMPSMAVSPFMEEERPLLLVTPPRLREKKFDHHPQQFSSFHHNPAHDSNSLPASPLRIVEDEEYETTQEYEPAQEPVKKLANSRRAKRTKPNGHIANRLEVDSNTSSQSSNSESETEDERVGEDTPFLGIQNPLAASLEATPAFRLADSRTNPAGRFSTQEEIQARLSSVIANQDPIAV
Neurogenic locus notch homolog protein 3 (Homo sapiens), sequence (Q9UM47 whole entry, looked up): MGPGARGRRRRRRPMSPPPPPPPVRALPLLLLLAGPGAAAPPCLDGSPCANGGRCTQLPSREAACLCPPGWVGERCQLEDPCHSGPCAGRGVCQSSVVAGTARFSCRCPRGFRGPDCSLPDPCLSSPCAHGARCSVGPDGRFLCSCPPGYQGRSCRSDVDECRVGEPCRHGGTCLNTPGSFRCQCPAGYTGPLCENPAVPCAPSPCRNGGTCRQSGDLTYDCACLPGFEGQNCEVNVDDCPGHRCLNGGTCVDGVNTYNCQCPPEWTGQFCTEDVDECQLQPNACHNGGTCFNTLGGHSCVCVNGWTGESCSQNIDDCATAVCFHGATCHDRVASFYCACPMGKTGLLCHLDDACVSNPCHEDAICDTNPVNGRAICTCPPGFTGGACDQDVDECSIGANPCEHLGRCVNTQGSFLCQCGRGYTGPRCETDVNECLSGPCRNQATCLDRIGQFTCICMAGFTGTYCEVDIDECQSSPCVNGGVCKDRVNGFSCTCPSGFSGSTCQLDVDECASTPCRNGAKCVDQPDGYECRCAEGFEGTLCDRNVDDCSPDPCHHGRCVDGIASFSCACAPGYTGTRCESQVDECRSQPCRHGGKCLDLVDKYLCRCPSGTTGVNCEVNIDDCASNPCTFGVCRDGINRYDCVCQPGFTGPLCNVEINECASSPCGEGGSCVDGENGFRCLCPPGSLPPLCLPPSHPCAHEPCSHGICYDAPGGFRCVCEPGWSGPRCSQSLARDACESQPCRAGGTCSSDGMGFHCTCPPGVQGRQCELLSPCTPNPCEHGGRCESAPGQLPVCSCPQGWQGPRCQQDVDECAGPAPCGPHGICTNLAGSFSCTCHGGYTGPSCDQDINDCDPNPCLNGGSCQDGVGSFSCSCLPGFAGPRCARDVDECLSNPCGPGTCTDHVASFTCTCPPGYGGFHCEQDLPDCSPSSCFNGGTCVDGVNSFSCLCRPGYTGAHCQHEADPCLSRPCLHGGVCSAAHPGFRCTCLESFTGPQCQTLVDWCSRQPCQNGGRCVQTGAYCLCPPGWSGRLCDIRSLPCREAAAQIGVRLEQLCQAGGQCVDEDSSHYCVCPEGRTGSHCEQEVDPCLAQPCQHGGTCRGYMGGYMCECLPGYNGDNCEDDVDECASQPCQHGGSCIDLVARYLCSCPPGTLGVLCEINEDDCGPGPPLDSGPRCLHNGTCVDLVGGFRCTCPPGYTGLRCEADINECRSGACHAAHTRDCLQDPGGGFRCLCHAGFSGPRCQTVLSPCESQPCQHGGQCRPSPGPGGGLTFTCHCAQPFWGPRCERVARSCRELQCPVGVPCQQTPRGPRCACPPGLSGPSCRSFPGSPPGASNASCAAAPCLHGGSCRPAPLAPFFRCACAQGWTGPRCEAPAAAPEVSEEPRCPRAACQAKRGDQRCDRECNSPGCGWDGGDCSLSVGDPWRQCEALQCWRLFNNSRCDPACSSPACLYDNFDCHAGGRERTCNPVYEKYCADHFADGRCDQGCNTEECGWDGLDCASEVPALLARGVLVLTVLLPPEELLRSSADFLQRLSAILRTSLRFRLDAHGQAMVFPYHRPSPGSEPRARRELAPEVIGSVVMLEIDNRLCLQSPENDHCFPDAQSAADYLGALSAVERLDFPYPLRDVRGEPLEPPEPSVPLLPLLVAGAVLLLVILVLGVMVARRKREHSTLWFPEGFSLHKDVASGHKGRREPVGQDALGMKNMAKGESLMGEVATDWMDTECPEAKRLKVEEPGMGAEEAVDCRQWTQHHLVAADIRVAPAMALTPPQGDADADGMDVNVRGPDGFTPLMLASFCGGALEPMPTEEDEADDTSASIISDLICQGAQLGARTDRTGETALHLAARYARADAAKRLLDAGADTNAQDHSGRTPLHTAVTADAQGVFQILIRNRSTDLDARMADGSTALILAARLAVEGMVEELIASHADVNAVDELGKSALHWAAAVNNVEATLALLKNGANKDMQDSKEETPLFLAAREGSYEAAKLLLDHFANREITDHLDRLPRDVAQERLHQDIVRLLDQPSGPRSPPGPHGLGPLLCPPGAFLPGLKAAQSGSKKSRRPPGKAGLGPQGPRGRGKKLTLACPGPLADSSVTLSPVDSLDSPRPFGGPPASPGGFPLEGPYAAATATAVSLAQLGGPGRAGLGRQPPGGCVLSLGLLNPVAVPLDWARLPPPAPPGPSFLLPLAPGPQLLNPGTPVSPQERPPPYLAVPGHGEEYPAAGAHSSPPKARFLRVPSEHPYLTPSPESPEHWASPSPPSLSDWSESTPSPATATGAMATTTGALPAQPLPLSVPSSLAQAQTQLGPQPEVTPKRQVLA

For the molecule `COC(=O)[C@@]1(Cc2ccc(OC)cc2)[C@H]2c3cc(C(=O)N(C)C)n(Cc4ccc(S(C)(=O)=O)cc4)c3C[C@H]2CN1C(=O)c1ccccc1`, the composite z-score was determined as 1.12 in [1]; 0.325 in test [2]; 0.27 in [3]; 0.178 in test [4]; 1.24 in [5]; 1.64 in test [6]. For the same molecule, the composite z-score in [7] was 1.31; in test [9] it was 1.46; in test [10], 0.296; in test [11], -0.142; in test [15], 3.4; in [17], -0.264. The composite z-score in test [18] amounted to 0.715; in test [19], 1.11; in [20], 0.0174. The z-score was -1.49 (inactive) in test [8]; -3.22 (inactive) in test [12]; -0.462 (inactive) in test [13]; -0.154 (inactive) in test [14]; 0.0416 (inactive) in test [16].

`COc1ccc(C(O)C2C=CC3C(=O)N(Cc4ccccc4)C(=O)C3N2n2cnnc2)cc1OCc1ccccc1` (stereo not given): the composite z-score in test [1] is -0.0405; in [2], -0.209; in test [3] it was -0.0996; in test [4] it was 0.193; in test [5] it was -0.0176; in [6], 0.834. The composite z-score in test [7] is 0.613; in test [9] it was 0.777; in test [10], -0.0296; in test [11] it was 0.953; in test [15], 2.59; in test [17] it was 0.114. Further, the figures for the composite z-score in test [18], in test [19] and in test [20] were 0.0181, 0.331 and -0.0512, respectively. Moreover, the z-score was 0.364 (inactive) in test [8]; -1.56 (inactive) in test [12]; 0.0901 (inactive) in test [13]; -0.62 (inactive) in test [14]; 1.69 (inactive) in test [16].

For `CCN(CC)c1ccc(N2CC=CC34O[C@@H]5C=CCCOC(=O)C5[C@H]3C(=O)N(CCCCCCO)[C@@H]4C2=O)cc1` (stereo not given in full), the composite z-score in [1] is -0.16; in test [2], 0.345; in test [3] it was -0.16; in test [4], -0.286; in [5], -0.439; in [6] it was -0.173. Also, the composite z-score is 1.6 in test [7]; -0.581 in test [9]; -0.249 in [10]; -0.171 in test [11]; 2.94 in test [15]; -0.192 in test [17]. For the same molecule, the composite z-score was -0.612 in test [18], -0.619 in test [19] and -0.0493 in test [20]. Further, the z-score was -0.959 (inactive) in [8]; -2.16 (inactive) in test [12]; -0.431 (inactive) in [13]; -1.74 (inactive) in test [14]; 2.49 (inactive) in test [16].

As to `COC(=O)[C@H](Cc1ccccc1)N[C@@H](/C=C/C1CC1)[C@H](O)Cc1ccccc1`, the composite z-score in [1] is 0.115; in test [2], -0.355; in [3] it was 0.0748; in test [4], 0.699; in test [5], -1.08; in test [6], -0.292. Besides, the composite z-score in [7] is 0.583; in [9] it was -0.575; in test [10] it was -0.409; in test [11], 0.136; in test [15], 0.521; in test [17] it was -0.127. Besides, the composite z-score is -0.327 in [18], -0.505 in test [19] and -0.218 in test [20]. Besides, the z-score in test [8] is -2.66 (inactive); in test [12], -0.701 (inactive); in [13], -7.84 (inactive); in test [14] it was -0.581 (inactive); in [16], -0.296 (inactive).

`O=C(c1ccccc1)N1C(=O)[C@@]2(Cc3ccccc31)N=C(c1ccc(OCCCO)cc1)O[C@H]2c1ccccc1`: the composite z-score in test [1] was 0.77; in test [2] it was 0.686; in test [3] it was 0.15; in test [4] it was 0.663; in test [5], 1.17; in [6], 1.57. Also, the composite z-score in test [7] came out at 1.39; in test [9] it was 1.01; in test [10] it was 0.364; in test [11], 1.55; in test [15], 2.59; in test [17] it was 0.384. For the same molecule, the results for the composite z-score in test [18], in test [19] and in test [20] were 0.487, 1.09 and 0.291, respectively. Further, the z-score is -2.91 (inactive) in test [8]; -0.26 (inactive) in test [12]; -1.23 (inactive) in test [13]; 1.74 (inactive) in test [14]; 0.0877 (inactive) in test [16].

`COCCOC(=O)N1C(=O)[C@@]2(c3cc(C#CCC(C(=O)OC)C(=O)OC)ccc31)[C@H](c1ccccc1OCCO)N1[C@H](c3ccccc3)[C@H](c3ccccc3)OC(=O)[C@H]1[C@@H]2C(=O)NC[C@H](O)c1ccccc1`: the composite z-score is -0.0494 in [1]; 0.114 in test [2]; -0.117 in test [3]; 0.791 in test [4]; 0.961 in test [5]; 1.27 in [6]. In addition, the composite z-score in [7] worked out at 1.15; in test [9], 0.357; in [10], 0.152; in test [11], 1.54; in [15] it was 2.32; in test [17], 0.032. The values for the composite z-score in [18], in test [19] and in test [20] were 1.62, 1.05 and 0.379, respectively. In addition, the z-score in [8] is -0.923 (inactive); in test [12], 1.78 (inactive); in [13], 2.17 (inactive); in test [14], 5.84 (inactive); in [16], -0.036 (inactive).
